Bim-Mcl-1: inhibitors of Bim-Mcl-1 interaction, human; hit rate 0.1% among 190,000; inhibition, % at 10 µM; Bead-based flow cytometry, Bim peptide-Mcl-1 binding; in the data active means inhibition above about 40%
Target sequence (Q07820 whole entry, looked up): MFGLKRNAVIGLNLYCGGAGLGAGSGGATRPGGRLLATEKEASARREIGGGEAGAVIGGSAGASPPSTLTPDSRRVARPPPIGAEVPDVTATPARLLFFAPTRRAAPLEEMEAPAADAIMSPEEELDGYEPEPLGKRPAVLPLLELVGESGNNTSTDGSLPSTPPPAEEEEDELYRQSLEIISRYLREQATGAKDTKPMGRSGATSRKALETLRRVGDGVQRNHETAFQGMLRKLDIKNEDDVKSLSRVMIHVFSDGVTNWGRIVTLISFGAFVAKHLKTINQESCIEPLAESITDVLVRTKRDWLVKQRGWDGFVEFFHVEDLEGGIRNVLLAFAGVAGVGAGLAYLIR
MCL1-BIM inh: inhibitors of human MCL1 binding to BIM-BH3 peptide. GST-MCL1 / FITC-Bim-BH3 fluorescence polarization. inhibition, % at 10.9 µM. hit rate 0.68% among 320,000. AID 2057;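 active means inhibition above the mean inhibition of all tested compounds plus 3 SD, set per campaign, cut at about 40% in these data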;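 further: higher means more loss of mP so more displacement of Bim peptide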
Bcl-xL primary: blocks human Bcl-xL binding to Bim BH3 peptide; GST-Bcl-xL / FITC-Bim BH3 peptide fluorescence polarization; Q07817; AID 2129; hit rate 0.7% among 320,000; inhibition, % at 10.9 µM;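 active means inhibition above the mean of all tested compounds plus 3 SD, cutoff set per campaign, cut at about 30% in these data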;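 further: inhibitors lower millipolarization by displacing the labeled peptide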
Target sequence (Q07817 whole entry, looked up): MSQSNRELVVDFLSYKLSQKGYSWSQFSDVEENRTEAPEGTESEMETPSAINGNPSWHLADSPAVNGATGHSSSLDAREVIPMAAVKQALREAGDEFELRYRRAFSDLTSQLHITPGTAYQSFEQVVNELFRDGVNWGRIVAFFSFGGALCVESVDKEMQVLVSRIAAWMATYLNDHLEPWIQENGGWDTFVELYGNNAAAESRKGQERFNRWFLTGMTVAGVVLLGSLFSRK
GLD-1 TGE inh: GLD-1-TGE RNA interaction inhibition (C. elegans); inhibition, % at 5.96 µM; purified GLD-1 + fluorescein TGE RNA, fluorescence polarization; hit rate 0.44% among 320,000;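 active means percent inhibition above a per-plate cutoff, the plate mean of test compounds plus 3 SD, cut at about 30% in these data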
Mcl1-Bid inh: disrupts binding of human Mcl-1 to Bid peptide | Q07820 | TR-FRET Mcl-1/Bid-Dy647 peptide binding, 1536-well | inhibition, % at 21.7 µM | hit rate 0.97% among 220,000 | AID 1021;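 active means compounds that cut the binding signal by more than half at the single screening dose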;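 further: His-tagged Mcl-1 with europium anti-His antibody binding Bid BH3 peptide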
Mcl1-Noxa inh: Mcl-1/Noxa interaction inhibition | inhibition, % at 21.7 µM | TR-FRET Mcl-1/Noxa peptide binding, 2 h | hit rate 1.5% among 220,000 | Q07820;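 active means compounds that cut the protein-peptide binding signal by more than 50% relative to plate controls in a single-dose test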;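 further: His-tagged Mcl-1 with rhodamine Noxa BH3 peptide and terbium anti-His antibody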
BCLXL inh confirm: Bcl-xL (human) inhibition, MCL1 counter-screen confirmation; inhibition, % at 10.9 µM; hit rate 54% among 1,700; AID 2166; GST-Bcl-xL / FITC-Bim BH3 peptide FP binding; shares compounds with MCL1-BIM inh;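 active means inhibition above a cutoff equal to the mean inhibition of all tested compounds plus 3 SD, cut at about 30% in these data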
MCL1 inh confirm: confirmation of human MCL1 and BIM-BH3 interaction inhibitors | shares compounds with MCL1-BIM inh | inhibition, % at 10.9 µM | GST-MCL1 / FITC-Bim-BH3 fluorescence polarization | AID 2168 | hit rate 61% among 1,700;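 active means inhibition above the average of all tested compounds plus 3 SD, cut at about 40% in these data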
Numbers stand for hits; - = inactive; . = no result given; + = active, no number; ! = repeats disagree. Most compounds without a hit are left out; they make up all but 2.3% or so of the library.

SMILES	Bim-Mcl-1	MCL1-BIM inh	Bcl-xL primary	GLD-1 TGE inh	Mcl1-Bid inh	Mcl1-Noxa inh	BCLXL inh confirm	MCL1 inh confirm
CC(C)(C)OC(=O)NCCCC1=CC2=CC(=O)C(C)(OC(=O)C3CCCC3)C(=O)C2=CO1 (centres undefined)	.	74	65	79	.	.	48	66
O=C(CSc1nc2ccccc2c(=O)[nH]1)c1ccc(O)c(O)c1	-	48	-	-	-	-	38	66
CCOC(=O)c1c(C)[nH]c(/C(C)=N/O)c1C	-	-	-	-	-	-	.	.
Cc1nc(=S)c2ccccc2[nH]1	-	-	-	-	-	-	.	.
CCc1oc2ccccc2c1C(=O)c1cc(Br)c(O)c(Br)c1	-	62.3	-	-	51.8!	-	-	-
N#C/C(=C\c1cc(O)c(O)c(O)c1)C(N)=O	.	53	-	-	-	-	-	-
CCN(CC)c1ccc(S(=O)(=O)N2CCOCC2)cc1NC(=O)c1cc(=O)c2ccccc2o1	-	-	-	-	-	-	.	.
O=C(Nc1ccc(F)c(Cl)c1)Nn1cnnc1	.	-	-	-	.	.	.	.
O=C(NNC(=O)c1cc(Cl)nc2ccccc12)c1ccccc1F	.	-	-	-	.	.	.	.
c1ccc2c(Cn3ccnc3)cccc2c1	.	-	-	-	.	.	.	.
O=C1CSC(=S)N1/N=C/c1ccc(O)c(O)c1O	.	85	66	-	100	101	75	93
CCOC(=O)CNC(=O)C1(/C=C/c2ccccc2)CC(=O)N1c1ccc(C)cc1 (centres undefined)	.	-	-	-	.	.	.	.
O=C(Nc1nnc(C2CC2)s1)c1ccc(Cl)nc1	.	177.6	-	-	.	.	-	-
O=[N+]([O-])c1cccc(-c2ccc(C(=S)N3CCOCC3)o2)c1	-	-	-	-	-	-	.	.
N=C1/C(=C\c2ccc(-c3cccc(C(=O)O)c3)o2)C(=O)N=C2SC=C(c3ccccc3)N12	.	41	-	-	98	93	-	-
CCCOc1ccc(N)cc1N	-	124	117	-	-	76	40	45
CCCOP(=O)(c1ccc(N(C)C)cc1)C(Nc1ccccc1)c1ccc(C)cc1 (centres undefined)	.	44.2	-	-	-	-	-	-
CC(C)(C)OC(=O)NCCCCC1=CC2=CC(=O)C(C)(OC(=O)c3ccco3)C(=O)C2=CO1 (centres undefined)	.	61	-	49	.	.	-	-
O=c1cc(-c2ccc(O)cc2)oc2c(O)c(O)c(O)c(O)c12	.	47	-	-	-	-	-	54
CCc1nnc(NC(=O)c2cc(Cl)ccn2)s1	.	-	-	-	.	.	.	.
CCOC(=O)c1c(=O)n(O)c2ccc(OC)cc2[n+]1[O-]	-	188	159	176	-	-	45	60
COc1ccc(-c2cc(=O)oc3cc(OC(C)C(=O)O)ccc23)cc1 (centres undefined)	-	-	-	-	-	-	.	.
O=C1NC(c2ccc(Br)cc2)=N/C1=C/c1ccco1	-	-	-	-	-	-	.	.
CC(C)(C)NC(=O)NC(=O)CN1CCCc2ccccc21	-	84.5	76.9	-	-	-	-	-
CCCS(=O)(=O)c1cn2cccc(N)c2c1S(=O)(=O)CCC	-	102	98	86	-	-	-	-
SMILES	Bim-Mcl-1	MCL1-BIM inh	Bcl-xL primary	GLD-1 TGE inh	Mcl1-Bid inh	Mcl1-Noxa inh	BCLXL inh confirm	MCL1 inh confirm
CCCN1CCN(S(=O)(=O)c2cn(C)nc2C)CC1	.	84	66	-	.	.	77	96
Cc1ccc(-n2c(C)nnc2SCC(=O)N2CCOCC2)cc1	.	-	-	-	.	.	.	.
COc1ccc(C2CC(c3ccc(OC)cc3OC(C)=O)=NN2C(=O)c2ccccc2)cc1 (centres undefined)	.	92.5	-	-	.	.	36.0	48.6
Cc1cc(C)nc(SCC(=O)N(C)CC(=O)Nc2c(Cl)cccc2Cl)n1	.	-	-	-	.	.	.	.
O=c1oc2ccc3ccccc3c2cc1-c1nnc(-c2ccccc2)o1	-	-	-	-	-	-	.	.
COc1ccc(/C=C\C(=O)c2c(O)ccc3c(C)cc(=O)oc23)cc1OC	-	-	-	-	-	-	.	.
Cc1ccc(C)c(C(=O)CCC(=O)OCn2nnc3ccccc3c2=O)c1	.	85	-	-	.	.	-	-
O=C(O)CSc1c2c(nc3cc(C(=O)N4CCOCC4)ccc13)CCCC2	-	-	37	-	-	-	.	.
O=c1[nH]c2cc3c(cc2cc1CN(Cc1ccc2c(c1)OCO2)Cc1nnnn1CC1CCCO1)OCO3 (centres undefined)	-	74	70	65	-	-	-	-
CSc1ccc(C2C(C(=O)c3ccco3)=C(O)C(=O)N2c2nnc(SC)s2)cc1 (centres undefined)	.	93	111	93	.	.	143	168
Cc1onc(-c2c(F)cccc2Cl)c1C(=O)N(C)C1CCCCC1	.	-	-	-	.	.	.	.
CC(=O)N/N=C/c1cc(C(C)C)cc(/C=N/NC(C)=O)c1O	-	99.7	93.1	143.3	-	-	92.2	100.7
CN(C)/C=N/S(=O)(=O)c1ccc(Cl)c(Cl)c1	.	-	-	-	-	-	.	.
Cc1nc2c(-c3ccccc3)cnn2c(N2CCOCC2)c1C	.	-	-	-	.	.	.	.
Cc1cc(NC(=O)c2c(-c3c(Cl)cccc3Cl)noc2C)n(C)n1	.	-	-	-	-	-	.	.
COc1ccc(C(=O)c2ccc(OC)c(Br)c2)cc1Br	-	-	-	-	-	-	.	.
Cc1nc(Cl)c2c(n1)NC1=C(O2)C(=O)CCC1	-	198	165	168	-	-	146	175
Cc1ccc(C2C(C#N)=C(N)Oc3cc4c(cc32)OCO4)cc1 (centres undefined)	-	-	-	-	-	-	.	.
Cc1ccc(C2C(C(=O)c3cccs3)=C(O)C(=O)N2c2nnc(C)s2)cc1 (centres undefined)	-	86	96	101	-	-	123	143
CN(C(=O)CN1C(=O)NC(C)(c2cccc(Br)c2)C1=O)C1CCCCC1 (centres undefined)	.	82	-	-	.	.	-	-
Cc1ccc(S(=O)(=O)NC(=O)NN2CC3CCCC3C2)cc1 (centres undefined)	.	-	-	-	.	.	.	.
Nc1cccc2c(=O)c3ccccc3[nH]c12	.	41	-	-	.	.	37	-
COCCCn1c(=O)/c(=C\c2ccccc2OC(F)F)s/c1=C(/C#N)C(=O)N1CCOCC1	-	+	-	-	-	-	-	-
COc1cccc(C(=O)N(c2ccc(OC)cc2OC)C2C=CS(=O)(=O)C2)c1 (centres undefined)	-	54	61	-	-	-	-	-
